# Exocytosis inh = blocks lytic granule exocytosis | TALL-104 LAMP-1 surface exposure, flow cytometry; cells stimulated with thapsigargin and PMA | inhibition, % at 10 µM | 0.66% of 360,000 active | AID 651702;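 active = inhibition above about 55%, limit read from the data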
# ABCB6 inh MLPCN = inhibitors of human ABC transporter ABCB6. Q9NP58. fluorescence ratio to DMSO, % at 10 µM. AID 602162. K562-ABCB6 porphyrin accumulation, flow cytometry, 1 h; active compounds read low. 0.19% of 360,000 active;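 active = fluorescence ratio to DMSO below 75%, the collection mean minus 3 SD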;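 also: signal is porphyrin accumulated inside mitochondria; 100% equals median channel fluorescence of DMSO control wells; lower ratio means ABCB6 inhibition with less porphyrin fluorescence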
# Rev-erbA mod = Rev-erb alpha (human) modulation; P20393; Rev-erbα–FITC-DNA binding, fluorescence polarization, 90 min; AID 1259318; 0.79% of 370,000 active; activity, % at 10 µM;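 active = activity above about 14%, limit read from the data; passing the limit was not always enough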;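 also: 0% = DMSO wells with 35 nM protein and 100% = DMSO wells with 750 nM protein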
# PG9 Ab binder = binds the HIV-1 gp120 antibody PG9. 0.43% of 360,000 active. inhibition, % at 6.7 µM. AID 624416. TR-FRET gp120-PG9 antibody binding; in the data active = inhibition above about 8.5%
# VLA-4 inh = inhibition in a human VLA-4 binding assay; VLA-4 expressing cells, ligand binding flow cytometry; P13612; 0.2% of 330,000 active; inhibition, % (about 7 µM as worked out from the volumes in the protocol); in the data active = inhibition above about 50%
# PG9 binder conf = confirmation of small molecules binding HIV-1 gp120 antibody PG9; shares compounds with PG9 Ab binder; TR-FRET PG9 antibody binding, biochemical; inhibition, % at 6.7 µM; 90% of 1,500 active; AID 651571; in the data active = inhibition above about 9%
# PGV04 Ab binding = counter-screen for PG9 binders: binding control antibody PGV04 | 95% of 1,500 active | TR-FRET PGV04 antibody-gp120 binding, biochemical | shares compounds with PG9 Ab binder | inhibition, % at 6.7 µM; in the data active = inhibition above about 9.5%
# PG9 binder DR = PG9 antibody binding, dose response; shares compounds with PG9 Ab binder; TR-FRET PG9 antibody-gp120 binding inhibition; IC50, µM; 95 tested, under 10 active; in the data active = IC50 below about 10 µM
# PGV04 binding DR = binds control antibody PGV04 in PG9 counter-screen; shares compounds with PG9 Ab binder; TR-FRET binding to control antibody PGV04; IC50, µM; 20% of 95 active; AID 651937
# PG126 DR counter = counter-screen for PG9 binders: binding to control antibody PG126 | 20% of 95 active | shares compounds with PG9 Ab binder | IC50, µM | TR-FRET binding to antibody PG126, counterscreen
# * hit, by the source's call; / = not tested or not shown. In the library only some 2% were active in any assay of this set; here they are far more common. Rule as the data show it, unless noted: active = IC50 below about 9 µM; inactive = the rest.
SMILES,Exocytosis inh,ABCB6 inh MLPCN,Rev-erbA mod,PG9 Ab binder,VLA-4 inh,PG9 binder conf,PGV04 Ab binding,others
CC(=O)Nc1ccc(S(=O)(=O)Nc2nc3ccccc3nc2-n2ccc(=NC(=O)c3ccccc3)cc2)cc1,-6.2,96.0,0.4,-0.1,-9.2,/,/,
CCCc1cc(=O)oc2cc(C)cc(O)c12,2.6,97.0,-1.4,9.3*,12.9,14.2*,19.4*,
O=C(Nc1ccc(F)cc1F)N1CCN(CCc2ccccc2)CC1,-9.1,102.0,-0.4,0.6,0.1,/,/,
CCOc1ccc(S(=O)(=O)Nc2nc3ccccc3nc2-n2ccc(=NC(=O)c3cccs3)cc2)cc1,6.5,177.0,9.4,20.2*,-22.3,31.3*,72.6*,
O=S(=O)(NCc1cn(Cc2ccccc2)nn1)c1ccccc1Br,/,/,6.0,/,/,/,/,
COc1ccc2nc(SCC(=O)NC3CC3)c(C#N)cc2c1,-6.9,98.0,6.1,20.3*,9.8,26.3*,47.2*,
CCOC(=O)c1cc2sccc2n1CC(=O)N1CCCc2ccccc21,1.3,103.0,1.5,-3.4,1.5,/,/,
COc1ccc(N=Cc2c(O)c3ccccc3oc2=O)cc1,2.4,97.0,3.0,31.6*,10.8,27.2*,39.0*,
O=C(NC1CCCCN(Cc2cccc(F)c2)C1=O)c1ccc(F)cc1 (stereo not drawn),/,/,-3.8,/,/,/,/,
CSc1ccc(S(=O)(=O)Nc2ccccc2C(=O)N2CCOCC2)cc1,-2.3,90.0,5.6,8.8*,-1.5,21.9*,21.6*,PG9 binder DR=>67;PGV04 binding DR=>67;PG126 DR counter=>67
OCCSc1ncnc2c1oc1ccccc12,-2.3,99.0,0.3,-4.8,-3.9,/,/,
COc1ccccc1C(=O)NC1CCCCN(Cc2ccc(Cl)cc2)C1=O (stereo not drawn),/,/,3.8,/,/,/,/,
CC1CCCN(C(=O)CSc2cnc3ccccc3n2)C1 (stereo not drawn),1.5,92.0,4.3,30.2*,1.7,34.8*,38.6*,
CC[C@@]1(c2ccc(C)cc2)C(=O)N(C(=O)OC)N1C(=O)OC,/,/,-4.3,/,/,/,/,
COc1ccc(OC)c(C(C(=O)NC2CCCCC2)N(C(=O)c2snc(C(N)=O)c2N)c2ccccc2OC)c1 (stereo not drawn),12.4,88.0,14.9,35.9*,4.6,36.0*,59.8*,
Cc1cccc(-n2c(=S)[nH]c3c(oc4ccccc43)c2=O)c1,-1.3,100.0,-0.6,16.3*,12.6,6.6,9.4*,
Cc1cc(=O)n2[nH]c(=O)c(N=Nc3ccccc3)c2[nH]1,-2.6,104.0,7.7,-11.5,19.1,/,/,
Cc1nc2ccccc2nc1SCC(=O)N1CCC(C)CC1,-3.9,96.0,3.3,37.5*,-18.9,33.7*,41.6*,
COc1ccc(-c2cc(C(F)(F)F)nc(S(C)(=O)=O)n2)cc1,39.6,99.0,-1.4,-4.3,17.2,/,/,
Cc1cc(N2CCN(Cc3ccc4c(c3)OCO4)CC2)n2nc(C)nc2n1,/,/,-1.4,/,/,/,/,
Cc1ccc(C2=NCCn3c2c2ccc([N+](=O)[O-])cc2[n+]3[O-])cc1,-1.9,104.0,6.8,-2.9,-22.7,/,/,
CCc1cc(=O)oc2cc(C)cc(O)c12,-9.6,98.0,1.3,14.5*,-12.1,13.5*,19.8*,
N#Cc1cc2c(nc1SCc1ccccc1)CCCC2=O,-5.4,97.0,-3.7,1.1,4.8,/,/,
Cc1nc2c(sc3nc(N4CCOCC4)c4c(c32)CC(C)(C)OC4)c(-c2ccccc2)c1C(=O)O,-1.5,111.0,4.9,15.6*,-6.9,25.6*,32.0*,

# From PubChem
